Our source for the activity (max response), Potency and activity change, negative = viability loss values is PubChem BioAssay (NCATS).

Inconclusive results are not listed. Values without a mark were called inactive. Active and inactive are the calls of the source. The call rests on the fitted dose curve; in most records, active means well fitted cell-killing curve with a large enough effect; inconclusive means small, poorly fitted or top-dose-only effect; inactive means flat fitted curve, though single readings scatter.

Test [1] is described as follows: Cellular viability qHTS for adrenocortical cancer (ACC) cell line SW-13 (AID 1963989). Further: nearly all actives have a fitted effect of over 65% in size.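 On activity (max response): cells grown in serum-free medium with ITS supplement; on the % scale 0 is the no-effect control and ±100 the full control effect.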 Conditions: SW-13 ACC cells viability, CellTiter-Glo, 48 h; activity (max response): hits give low values. The method, boiled down:
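Viability was read as CellTiter-Glo luminescence after 48 h compound treatment (up to 46 uM final) of SW-13 cells grown serum-free; titration curves were fit with a four-parameter logistic model to give IC50 and efficacy.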

Test [2] can be described thus: Cellular viability qHTS for adrenocortical cancer (ACC) cell line NCI-H295R (AID 1963990). Further: nearly all actives have a fitted effect of over 60% in size.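 On activity change, negative = viability loss: 0% = DMSO only wells and -100% = full killing with cytotoxic reference compound.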 The method, boiled down: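 CellTiter-Glo ATP luminescence, read 48 h after compound addition, measured viability of NCI-H295R adrenocortical cells grown serum-free with ITS. Final concentrations spanned up to 46 uM. Data normalized to DMSO and doxorubicin, fitted for IC50 and maximal response.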
Potency means the concentration at half of the fitted maximal effect.

`CCN(CC)CCNC(=O)COc1ccc(OC)cc1`: in test [1], the activity (max response) is -8.99%. The Potency result in test [2] is “inactive”.
With `O=c1[nH]nc2c3c(cccc13)NC(CN1Cc3ccccc3C1)=N2`, the activity (max response) in test [1] was -23.2%. Also, the Potency entry in test [2] is “inactive”.
Regarding `CC[C@H]1OC(=O)[C@H](C)C(=O)[C@H](C)[C@@H](O[C@H]2O[C@H](C)C[C@H](N(C)C)[C@H]2O)[C@](C)(OC)C[C@@H](C)C(=O)[C@H](C)[C@H]2N(CCCCn3cnc(-c4cccnc4)c3)C(=O)O[C@]12C`, the activity (max response) in test [1] is -18.8%. For the same compound, the Potency entry in test [2] was “inactive”.
For `CC(C)C[C@H](CC(=O)O)C(=O)N[C@@H](Cc1c[nH]c2ccccc12)C(=O)N[C@@H](C)c1ccccc1`, in that order: 0.614% and “inactive”.
Consider `CCc1oc2ccccc2c1C(=O)c1cc(Br)c(O)c(Br)c1`, for which the Potency in test [1] and in test [2] was 7.31 µM (active) throughout.
Take `NC(=O)NC1N=C([O][Al])NC1=O` (configuration not stated): the activity (max response) in test [1] was -0.662%. Also, the Potency entry in test [2] is “inactive”.
As for `CC(=O)Oc1ccc(C2(c3ccc(OC(C)=O)cc3)C(=O)Nc3ccccc32)cc1`, the activity (max response) in test [1] is -6.19%. In addition, the Potency entry in test [2] was “inactive”.
Regarding `CN(C)CCNC(=O)COc1c2cccc1Cc1cccc(c1OCC(=O)NCCN(C)C)Cc1cccc(c1OCC(=O)NCCN(C)C)Cc1cccc(c1OCC(=O)NCCN(C)C)C2`, in test [1], the activity (max response) was 14.5%. Besides, the activity change, negative = viability loss in test [2] was 4.99% [at 9.17 µM].
As for `C=CC[N+]1([C@H]2C[C@H]3[C@@H]4CC[C@H]5C[C@H](OC(C)=O)[C@@H](N6CCCCC6)C[C@]5(C)[C@H]4CC[C@]3(C)[C@H]2OC(=O)CC)CCCCC1`, the activity (max response) in test [1] was -4.47%. Besides, in test [2], the Potency entry was “inactive”.
For the compound `CCc1cc2cc(OC)c(OC)cc2c(Cc2ccccc2)n1`, the activity (max response) in test [1] is -5.12%. For the same compound, the Potency result in test [2] was “inactive”.
On to `O=C(O)CC(C(=O)O)n1c(O)c(C2=c3cc(Br)ccc3=NC2=O)sc1=S` (configuration not stated), for which the activity (max response) in test [1] was -4.1%. For the same compound, the Potency result in test [2] was “inactive”.
With `CCN(CC)CCOC(=O)C(c1ccccc1)c1ccccc1`, the activity (max response) in test [1] is 0.334%. Also, the Potency entry in test [2] is “inactive”.
For `C=C1C[C@@]2(O)O[C@@]3(C[C@H]2C(C)C)[C@@H](C)CC[C@@H]13`, in that order: 6.19% and “inactive”.
Take `O=C(O)Cn1c(=O)n(Cc2ccc(Br)cc2F)c(=O)c2ccc(Cl)cc21`: in test [1], the activity (max response) is 14.5%. Moreover, in test [2], the Potency entry is “inactive”.
`CC(=O)Nc1ccc(C(=O)NC(C)(C)C)cc1`: the activity (max response) in test [1] was -16.7%. Moreover, the Potency result in test [2] was “inactive”.
For `CCCCCC1Nc2cc(C(F)(F)F)c(S(N)(=O)=O)cc2S(=O)(=O)N1` (configuration not stated), in that order: 4.72% and “inactive”.
Take `CCC(CC)C(c1ccc(Nc2nc3ccccc3s2)cc1)n1cncn1` (configuration not stated): the Potency was 22.4 µM (active) in test [1] and 17.8 µM (active) in test [2].
On to `COc1ccc(C(=O)N2CCN(C(=O)/C=C/c3ccc(Br)cc3)CC2)cc1`, for which the activity (max response) in test [1] is -12.8%. Moreover, the Potency entry in test [2] was “inactive”.
Regarding `Clc1cccc(-c2ccc(-c3nnc(CCCc4ccc5cccnc5n4)o3)cc2)c1`, the activity (max response) in test [1] is -11.9%. The Potency entry in test [2] is “inactive”.
Take `OC(CCCN1CCCCC1)(c1ccccc1)c1ccccc1`: in test [1], the activity (max response) was -5.81%. The Potency result in test [2] is “inactive”.
`CC(C)(Cc1c[nH]c2ccccc12)NCC(O)COc1ccccc1C#N` (configuration not stated): the activity (max response) in test [1] is -3.72%. The Potency entry in test [2] was “inactive”.
Take `Cc1ccc(O)c2ncccc12`: the activity (max response) in test [1] was 11.9%. Moreover, in test [2], the Potency is 20.6 µM (active).
With `CO/N=C1\CN(c2nc3c(cc2F)c(=O)c(C(=O)O)cn3C2CC2)CC1CN` (configuration not stated), the activity (max response) in test [1] is -3.25%. Further, the Potency entry in test [2] is “inactive”.
As for `CCN(CC)CCOc1ccccc1C(=O)CCc1ccccc1`, in test [1], the activity (max response) is -19.2%. The Potency result in test [2] was “inactive”.
For `COc1ccc(-n2cnc3cc(C(=O)N4CCCCC4)ccc32)cc1`, in that order: -10.1% and “inactive”.
For `CCc1cc2c(c(OCC(F)(F)F)c(C(=O)NC3CCN(C(=O)CO)CC3)n2C)c(=O)n1CC(=O)c1ccccc1`, in test [1], the activity (max response) was -16.3%. The Potency result in test [2] was “inactive”.
